Reference: PubChem BioAssay (EPA / NIEHS)
Where “and” joins values, the source holds several entries; their conditions need not be identical. Equal entries are not always repeated. Records with an inconclusive call do not appear. Some structures have more than one record in an assay (separate samples or runs), and their calls can disagree. Calls of active or inactive are those of the source. The calls were made as follows, unless noted: active = hit-call score of the fitted dose curve at least 0.9, where 1 is the maximum; inactive = score below 0.9.

Columns and labels:
[1] = IUF_NPC2-5_viability_120hr: Viability Assessment at 120 hours in the Leibniz Research Institute for Environmental Medicine (IUF) Neural Progenitor Cell Migration and Differentiation Assay (NPC2-5) (AID 2284312)
In short: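 Human fetal (GW 16-19) neural progenitor spheres of 0.3 mm were plated on poly-D-lysine/laminin in N2 differentiation medium and exposed from day 0 for 120 h, with half-medium refresh at day 3. Viability was read as alamar blue resazurin-to-resorufin fluorescence against DMSO.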

[2] = CCTE_Deisenroth_5AR_NBTE_donor: CCTE's 5alpha-reductase NanoBRET Target Engagement Assay […], Deisenroth Lab (AID 2284319); details: actives raise or lower the signal
In short: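 HEK293T cells transiently expressing SRD5A2-NanoLuc, exposed 5 h to chemicals (8 points, 10 nM - 29.9 uM), with testosterone tracer for the final 2 h. Donor luminescence at 460 nm read after Nano-Glo substrate plus extracellular NanoLuc inhibitor; bidirectional fit versus DMSO.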

[3] = CCTE_Deisenroth_5AR_NBTE_acceptor: CCTE's 5alpha-reductase NanoBRET Target Engagement Assay - Autofluorescence Screen, Deisenroth Lab (AID 2284321); details: actives raise or lower the signal;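 also: compound fluorescence in the acceptor channel under 460 nm excitation flags autofluorescence artifacts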
In short: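 Autofluorescence counter-screen: chemicals at an assumed nominal 100 uM in DMSO were scanned in three independent runs with 460 nm excitation. Gain or loss of acceptor signal was fitted bidirectionally against DMSO.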

IYD (gene 389434) = experiment: CCTE_GLTED_hIYD: CCTE's human Iodotyrosine Deiodinase (xIYD) Inhibition Assay, Great Lakes Toxicology and Ecology Division (GLTED) Lab (AID 2284317; active = hit-call score of the fitted dose curve at least 0.9, where 1 is the maximum;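 also: cell-free human IYD enzyme made in baculovirus insect cells; iodide freed from monoiodotyrosine measured by cerium arsenite color change at 420 nm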)
In short: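 hIYD: baculovirus-expressed human IYD deiodinated monoiodotyrosine for 3 h with test chemical; free iodide was measured by Sandell-Kolthoff absorbance at 420 nm and normalized to MNT and DMSO/NaOH controls.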

[4] = VALA_TUBHUV_Agonist_CellCount: Viability Assessment in the VALA Sciences human Umbilical Vein Endothelial Tubule Formation (TUBHUV) Agonism Assay (AID 2284309; active = hit-call score of the fitted dose curve at least 0.9, where 1 is the maximum)
In short: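 HUVEC co-cultured 1:3 with HDF for 3 days in 10 ng/ml VEGF, then compounds added in VEGF medium for a further 3 days (72 h). Nuclear-stain/CD31 imaging cell count. Positive-direction fit versus 0.1% DMSO vehicle.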

[5] = VALA_TUBHUV_Antagonist_CellCount: Viability Assessment in the VALA Sciences human Umbilical Vein Endothelial Tubule Formation (TUBHUV) Antagonism Assay (AID 2284310; active = hit-call score of the fitted dose curve at least 0.9, where 1 is the maximum)
In short: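 HUVEC co-cultured with HDF (1:3) 3 days in 10 ng/ml VEGF, then 3 days with compounds in VEGF medium. Fixed, nuclear stain and CD31 immunofluorescence, imaged; cell counts fitted versus 0.1% DMSO, loss of signal read as lower viability.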

TTR (gene 7276) = experiment: CCTE_GLTED_hTTR_0.5uM: CCTE's human Transthyretin (hTTR) Inhibition Assay, with 0.5uM TTR, Great Lakes Toxicology and Ecology Division (GLTED) Lab (AID 2284320)
In short: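 Cell-free displacement assay in which human TTR at 0.5 uM was incubated with test chemical for 2 h. Displacement of the ANSA probe was read by fluorescence at 380 nm excitation/475 nm emission. Loss of signal was fitted in the positive direction versus DMSO.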

[6] = VALA_TUBIPS_Agonist_TubuleLength: VALA Sciences human iPS-derived Endothelial Tubule Formation (TUBIPS) Agonism Assay (AID 2284311; active = hit-call score of the fitted dose curve at least 0.9, where 1 is the maximum)
In short: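 Human iPS-derived endothelial cells were exposed to compound for 72 h. Tubule formation was imaged by high-content fluorescence and scored as gain of signal relative to DMSO vehicle (agonist mode).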

[7] = VALA_TUBIPS_Antagonist_TubuleLength: VALA Sciences human iPS-derived Endothelial Tubule Formation (TUBIPS) Antagonist Assay (AID 2284313; active = hit-call score of the fitted dose curve at least 0.9, where 1 is the maximum)
In short: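 Cells grown 3 days with 10 ng/ml VEGF, then exposed to compounds in VEGF medium for another 3 days. After fixation, nuclear stain and CD31 immunofluorescence imaging gave mean total tubule length against 0.1% DMSO; suramin (100 uM) inhibition control.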

[8] = VALA_MIGHUV2_WoundArea: VALA Sciences human Umbilical Vein Endothelial Cell Migration (MIGHUV) Assay, Area of Scratch Wound after Recovery (AID 2284316; active = hit-call score of the fitted dose curve at least 0.9, where 1 is the maximum)
Experimental: VALA_MIGHUV2_BCatenin is a cell-based, multiplexed assay that uses umbilical vein-derived endothelial cells (HUVEC). Measurements were taken 24 hours after chemical dosing in a 96-well plate.VALA_MIGHUV2_WoundArea is the one of two assay components measured from the VALA_MIGHUV2 assay. It is designed to make measurements of endothelial migration, a form of morphology reporter, as detected with fluorescence intensity signals by HCS Fluorescent Imaging technology. Data from the assay component VALA_MIGHUV2_WoundArea was analyzed at the endpoint, VALA_MIGHUV2_WoundArea, in the positive analysis fitting direction relative to DMSO as the negative control and baseline of activity. Using a type of morphology reporter, gain-of-signal activity can be used to understand developmental effects. To generalize the intended target to other relatable targets, this assay endpoint is annotated to the neurodevelopment intended target family, where the subfamily is migration.
Cells were seeded on 384-well microplates (day-0) at a density of 9000 cells per well for detection of wound area recovery or 4000 cells per well for detection of beta-catenin (CTNB) immunoreactivity and incubated in Endothelial Cell Growth Medium (CAI, San Diego; catalog 211-500). After 24 hours of culture, the HUVEC plates were scratched using a custom scratch head with the Bravo liquid handling system. […]

With `CC1(C)C(C=C(Cl)Cl)C1C(=O)OC(C#N)c1ccc(F)c(Oc2ccccc2)c1` (centres undefined) as the molecule, how does the outcome [1] read?
Its outcome is “inactive”.

With `CCCN(CCC)c1c([N+](=O)[O-])cc(C(F)(F)F)cc1[N+](=O)[O-]` as the molecule, how does the outcome [2] read?
Its outcome is “inactive”.

What about the outcome [3] of the same molecule?
Its outcome is “inactive”.

With `ClC1C(Cl)C(Cl)C(Cl)C(Cl)C1Cl` (centres undefined) as the molecule, how does the outcome [2] read?
The outcome was “inactive”.

And the outcome [3]?
Its outcome is “inactive”.

For `CNC(=O)CSP(=S)(OC)OC`, which outcome [1] is on record?
Its outcome is “inactive”.

Which outcome (IYD (gene 389434)) does the source give for `CCCN(CCOc1c(Cl)cc(Cl)cc1Cl)C(=O)n1ccnc1` here?
The outcome was “inactive”.

And the outcome [2]?
Its outcome is “inactive”.

What about the outcome [3] of the same molecule?
The outcome was “inactive”.

What does the source list for `O=C1c2ccccc2C(=O)N1SC(Cl)(Cl)Cl`?
outcome [2]: inactive; outcome [3]: inactive

Which outcome [1] does the source give for `O=[N+]([O-])/N=C1\NCCN1Cc1ccc(Cl)nc1` here?
Its outcome is “inactive”.

What about the outcome [2] of the same molecule?
The outcome was “inactive”.

What about the outcome [3] of the same molecule?
Its outcome is “inactive”.

What does the source list for `CC1(c2ccc(Oc3ccccc3)cc2)OC(=O)N(Nc2ccccc2)C1=O` (centres undefined)?
outcome [1]: inactive; outcome [2]: inactive; outcome [3]: inactive

Which AC50 [1] does the source give for `CC[C@H](C)[C@H]1O[C@]2(C=C[C@@H]1C)C[C@@H]1C[C@@H](C/C=C(\C)[C@@H](O[C@H]3C[C@H](OC)[C@@H](O[C@H]4C[C@H](OC)[C@@H](O)[C@H](C)O4)[C@H](C)O3)[C@@H](C)/C=C/C=C3\CO[C@@H]4[C@H](O)C(C)=C[C@@H](C(=O)O1)[C@]34O)O2` (tested in a mixture with another compound) here?
The AC50 was 8.02 µM (active).

Which results are given for `CCC(C)(NC(=O)c1cc(Cl)c(C)c(Cl)c1)C(=O)CCl` (centres undefined)?
outcome [2]: inactive; outcome [3]: inactive

For `CCOCN(C(=O)CCl)c1c(C)cccc1CC`, which outcome (IYD (gene 389434)) is on record?
Its outcome is “inactive”.

Which outcome [1] does the source give for `CCC(C)(C)C(=O)OC1=C(c2ccc(Cl)cc2Cl)C(=O)OC12CCCCC2` here?
The outcome was “inactive”.

With `COP(=S)(OC)Oc1ccc([N+](=O)[O-])cc1` as the molecule, how does the outcome [1] read?
Its outcome is “inactive”.

With `CC(C)N(C(=O)COc1nnc(C(F)(F)F)s1)c1ccc(F)cc1` as the molecule, how does the outcome [1] read?
The outcome was “inactive”.

For `Oc1cc(Cl)ccc1Oc1ccc(Cl)cc1Cl`, which outcome [4] is on record?
Its outcome is “inactive”.

What about the outcome [5] of the same molecule?
The outcome was “inactive”.

What about the AC50 (IYD (gene 389434)) of the same molecule?
Its AC50 is 37.2 µM (active) and 55.2 µM (active) and 24.3 µM (active).

Which outcome [2] does the source give for `CCC(C)Nc1c([N+](=O)[O-])cc(C(C)(C)C)cc1[N+](=O)[O-]` (centres undefined) here?
Its outcome is “inactive”.

What about the outcome [3] of the same molecule?
Its outcome is “inactive”.

With `O=C(O)C(F)(F)C(F)(F)C(F)(F)C(F)(F)C(F)(F)C(F)(F)C(F)(F)F` as the molecule, how does the outcome [1] read?
The outcome was “inactive”.

And the AC50 (TTR (gene 7276))?
Its AC50 is 450 nM (active) [middle of 4 runs].

Which results are given for `O=S1OCC2C(CO1)C1(Cl)C(Cl)=C(Cl)C2(Cl)C1(Cl)Cl` (centres undefined)?
outcome [1]: inactive; outcome [2]: inactive; outcome [3]: inactive

With `COP(=O)(OC)OC=C(Cl)Cl` as the molecule, how does the AC50 [1] read?
Its AC50 is 29.7 µM (active).

Which outcome [4] does the source give for `O=S(=O)(O)C(F)(F)C(F)(F)C(F)(F)C(F)(F)C(F)(F)C(F)(F)C(F)(F)C(F)(F)F` here?
Its outcome is “inactive”.

And the outcome [6]?
The outcome was “inactive”.

What about the outcome [1] of the same molecule?
The outcome was “inactive”.

And the outcome [7]?
The outcome was “inactive”.

What about the outcome [8] of the same molecule?
Its outcome is “inactive”.

And the AC50 (IYD (gene 389434))?
Its AC50 is 59 µM (active) and 90.4 µM (active).

What about the outcome (IYD (gene 389434)) of the same molecule?
The outcome was “inactive”.

And the AC50 (TTR (gene 7276))?
The AC50 was 489 nM (active) and 455 nM (active).

For `O=C(O)COc1ccc(Cl)cc1Cl`, which outcome [1] is on record?
Its outcome is “inactive”.
